Test results from the supplement of paper PMC5919970.
Whole data set: some 2,000 compounds, median “fractional viability relative to vehicle” near 0.91, cut for the lowest 2% near 0.045. Only a selection was taken, and the lowest values are over-represented in it overall.

Tested on: TYKNU
Assay: fractional viability relative to vehicle; TYKNU is a high-grade serous ovarian cancer line; higher = less growth inhibition
Conditions: 72 h
In short: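 TYKNU control cells or lentiCRISPRv2 knockout derivatives were plated at 500 cells per well in duplicate into drug-stamped 384-well plates holding a ~2100-compound library at 2 or 10 μM. Culture was in RPMI 1640 with 10% FBS at 37 °C in 5% CO2, with 72 h of drug treatment. Viability was measured by Cell Titer Glo luminescence, and the averaged duplicate treatment wells were normalised to duplicate control wells at the same plate position.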

[1] = 2uM, genotype: DNM1L knockout (sgDNM1L #1)
[2] = 2uM, genotype: sgCTRLA1 (non-targeting control)
[3] = 10uM, genotype: DNM1L knockout (sgDNM1L #1)
[4] = 10uM, genotype: sgCTRLA1 (non-targeting control)

Compound | fractional viability [1] | fractional viability [2] | fractional viability [3] | fractional viability [4]
CC(CNC(=O)c1cccnc1)NC(=O)c1cccnc1 (stereo not given) [Nicaraven] | 0.754 | 1.07 | 0.726 | 0.99
CCCS(=O)(=O)Nc1ccc(F)c(C(=O)c2c[nH]c3ncc(-c4ccc(Cl)cc4)cc23)c1F [Vemurafenib (PLX4032, RG7204)] | 1.05 | 1.26 | 0.823 | 0.974
COc1ncc(-c2ccc3nccc(-c4ccnnc4)c3c2)cc1NS(=O)(=O)c1ccc(F)cc1F | 0.446 | 0.184 | 0.0665 | 0.0352
COC(=O)N[C@H](C(=O)N1CCC[C@H]1c1ncc(-c2ccc(-c3ccc(-c4cnc([C@@H]5CCCN5C(=O)[C@@H](NC(=O)OC)C(C)C)[nH]4)cc3)cc2)[nH]1)C(C)C | 1.04 | 1 | 0.511 | 0.654
C=CC(=O)Nc1ccc2ncnc(Nc3cccc(Br)c3)c2c1 | 0.927 | 0.921 | 0.248 | 0.317
C=CC(=O)Nc1ccc2ncnc(Nc3ccc(OCc4cccc(F)c4)c(Cl)c3)c2c1 | 0.704 | 0.853 | 0.044 | 0.0416
CS(=O)(=O)CCNCc1ccc(-c2ccc3ncnc(Nc4ccc(OCc5cccc(F)c5)c(Cl)c4)c3c2)o1 | 1.08 | 1.02 | 0.179 | 0.303
COCC(=O)NC/C=C/c1ccc2ncnc(Nc3ccc(Oc4ccc(C)nc4)c(C)c3)c2c1 | 1.07 | 1.08 | 0.886 | 1.06
Cc1c(Cn2c(C)nc3c(C(=O)O)cc(N4CCOCC4)cc32)cccc1C(F)(F)F | 0.754 | 0.989 | 0.83 | 0.849
CC[C@@H]([C@H](C)O)n1ncn(-c2ccc(N3CCN(c4ccc(OC[C@@H]5CO[C@@](Cn6cncn6)(c6ccc(F)cc6F)C5)cc4)CC3)cc2)c1=O [Posaconazole] | 0.919 | 1.13 | 0.868 | 1.05
C=CC(=O)Nc1cccc(Nc2nc(Nc3ccc(N4CCN(C(C)=O)CC4)cc3OC)ncc2C(F)(F)F)c1 | 0.528 | 0.856 | 0.24 | 0.235
CCC(=O)Nc1cccc(Oc2nc(Nc3ccc(N4CCN(C)CC4)cc3OC)ncc2Cl)c1 | 0.867 | 0.981 | 0.303 | 0.347
C=CC(=O)Nc1cccc(Oc2nc(Nc3ccc(N4CCN(C)CC4)cc3OC)ncc2Cl)c1 | 0.754 | 0.963 | 0.345 | 0.492
C=CC(=O)Nc1ccc(CN2C(=O)N(c3cc(OC)cc(OC)c3)Cc3cnc(Nc4ccc(N5CCN(C)CC5)cc4)nc32)cc1 | 0.926 | 0.803 | 0.0593 | 0.0423
C=CC(=O)Nc1cccc(Sc2nc(Nc3ccc(N4CCN(C)CC4)cc3)ncc2Cl)c1 | 0.965 | 0.898 | 0.0379 | 0.0337
C=CC(=O)Nc1cccc(Oc2nc(Nc3ccc(N4CCN(C)CC4)cc3)ncc2Cl)c1 | 0.338 | 0.355 | 0.157 | 0.146
C[C@@H](Nc1cc(F)cc(F)c1)c1cc(C(=O)N(C)C)cc2c(=O)cc(N3CCOCC3)oc12 | 0.647 | 0.847 | 0.701 | 0.566
CN(C)C/C=C/C(=O)Nc1cc2c(Nc3ccc(F)c(Cl)c3)ncnc2cc1O[C@H]1CCOC1 [Afatinib (BIBW2992) Dimaleate] | 0.77 | 0.984 | 0.77 | 0.767
CN(C)C/C=C/C(=O)Nc1cc2c(Nc3ccc(F)c(Cl)c3)ncnc2cc1O[C@H]1CCOC1 [Afatinib (BIBW2992)] | 0.578 | 0.809 | 0.0953 | 0.0868
O=S(=O)(N=Cc1c(O)ccc2ccccc12)c1cccs1 | 0.71 | 0.953 | 0.696 | 0.77
NC(=O)c1noc([C@H](CCCC2CCCCC2)CC(=O)NO)n1 | 0.928 | 1.03 | 0.623 | 0.827
CNS(=O)(=O)Nc1nccc(Cc2c(C)c3ccc(Oc4ncccn4)cc3oc2=O)c1F | 0.326 | 0.304 | 0.239 | 0.199
COc1cc2c(Oc3ccc4[nH]c(C)cc4c3F)ncnc2cc1OCCCN1CCCC1 [Cediranib (AZD2171)] | 0.99 | 0.847 | 0.0461 | 0.0421
Cc1cc2c(F)c(Oc3ncnn4cc(OC[C@@H](C)O)c(C)c34)ccc2[nH]1 | 0.804 | 0.956 | 0.487 | 0.469
COc1cc2ncnc(Nc3ccc(F)c(Cl)c3)c2cc1OCCCN1CCOCC1 [Gefitinib (ZD1839)] | 1 | 1.11 | 0.492 | 0.555
Cc1ncc(CCCN(C)C)cc1Nc1ncc2c(n1)-c1ccc(C(F)(F)F)cc1NC(=S)C2 | 0.211 | 0.231 | 0.259 | 0.251
CC(C)(C)C[C@@H]1N[C@@H](C(=O)N[C@H]2CC[C@H](O)CC2)[C@H](c2cccc(Cl)c2F)[C@]12C(=O)Nc1cc(Cl)ccc12 | 0.274 | 0.277 | 0.259 | 0.225
CCN(CC)CCN(Cc1ccc(-c2ccc(C(F)(F)F)cc2)cc1)C(=O)Cn1c(SCc2ccc(F)cc2)nc(=O)c2c1CCC2 | 0.329 | 0.569 | 0.0156 | 0.00842
CC(=O)Nc1ccccc1 [Acetanilide] | 0.896 | 1.08 | 0.878 | 1.14
CC(C)(C)C(=O)Nc1ccc2c(c1)C(=O)C(=O)c1ccccc1-2 | 0.175 | 0.0968 | 0.0236 | 0.0127
